A1 inh = caspase 3/7 activation in MEF A1-2A-BIM cells, primary screen, A1 inhibitor project, cell-based, luminescence, HTS; Caspase-Glo 3/7 luminescence, 3 h; percent of clofoctol response, vehicle zero; caspase activation, % (no concentration beside the values); hit rate 0.066% among 330,000; AID 2462, 2010;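 active = over half of replicate activation scores above 10%, or exactly half above 10 with the replicate mean above 10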
HTR5A ag = HTR5A agonists in luminescence cell assay, primary screen, counter-screen for OPRM1-OPRD1 heterodimer agonist project, full-deck HTS; activation, % at 9.3 µM; hit rate 0.61% among 340,000; cell-based; in the data active = activation mostly above about 9.5%, no sharp cut-off; inactive = mostly below about 7.6%
HTR5A inv ctr = HTR5A inverse agonists in luminescence cell assay, primary screen, counter-screen for OPRM1-OPRD1 heterodimer inverse agonist project, full-deck HTS; 5-hydroxytryptamine receptor 5A (Homo sapiens), P47898; HTR5A cell line, inverse agonism; inhibition, % at 9.3 µM; hit rate 0.083% among 340,000; AID 504634, 2011; in the data active = inhibition mostly above about 23%, no sharp cut-off; inactive = mostly below about 18%
OPRM1-OPRD1 inv = inverse agonists of MOR-DOR heterodimerization, primary screen, cell-based, luminescence; Mu-type opioid receptor (Homo sapiens) + Delta-type opioid receptor (Homo sapiens), …; cell-based MOR-DOR heterodimer luminescence, inverse agonism; inhibition, % at 9.3 µM; hit rate 0.21% among 340,000; in the data active = inhibition above about 22%, passing the limit was not always enough
MOR-DOR ag-1 = agonists of OPRM1-OPRD1 heterodimerization, primary screen, cell-based, luminescence. Mu-type opioid receptor (Homo sapiens) + Delta-type opioid receptor (Homo sapiens), …. cells. activation, % at 9.3 µM. hit rate 0.3% among 340,000
MOR-DOR ag-2 = OPRM1-OPRD1 heterodimerization promoters, counter-screen for HTR5A agonist project, cell-based, luminescence | shares compounds with HTR5A ag | AID 504913, 2011 | activation, % at 9.3 µM | U2OS counter-screen cells, complementation luminescence, 3 h | hit rate 13% among 800
HTR5A ag conf = HTR5A agonists, retest of hits, confirmation, cell-based, luminescence. shares compounds with HTR5A ag. HTR5A agonist cell assay. activation, % at 9.3 µM. hit rate 17% among 800. AID 504915, 2011; in the data active = activation above about 17%
A number is an active result; i = inactive; nt = no result shown. An excerpt weighted towards active compounds, which were near 1.1% of everything screened. Rule as the data show it, unless noted: active = activation above about 18%; inactive = the rest.

SMILES | A1 inh | HTR5A ag | HTR5A inv ctr | OPRM1-OPRD1 inv | MOR-DOR ag-1 | MOR-DOR ag-2 | HTR5A ag conf
COc1ccc(NC(=O)C2CCC(C(C)(C)C)CC2)cc1S(=O)(=O)N1CCOCC1 (centres undefined) | i | i | i | i | i | nt | nt
NC(=O)C1CC(=O)N(c2ccc(OCc3ccc(Cl)cc3)cc2)C1 (centres undefined) | i | i | i | i | i | nt | nt
CCn1c(N2CCN(C(=S)NCCc3ccccc3)CC2)nc2ccccc21 | i | 31 | i | i | i | i | 30
COc1ccccc1NCC(=O)N/N=C(\C)c1ccc(Br)s1 | i | 46 | i | i | i | i | 36
Cc1ccccc1CSc1nc(-c2ccccc2)cc(=O)[nH]1 | i | i | i | i | i | nt | nt
CCOc1ccc(CN(C)C(C)C(=O)NCCc2ccc(F)cc2)cc1 (centres undefined) | i | i | i | i | i | nt | nt
COc1nc(-c2ccccc2)ccc1-c1noc(-c2cccs2)n1 | i | 19 | i | i | i | i | i
Cc1cc(OCCn2nc(C(=O)O)c3ccccc3c2=O)ccc1C(C)C | nt | 20 | i | i | i | i | i
CCOC(=O)c1ccc(NC(=S)NC2CCCC2)cc1 | i | 15 | i | i | i | i | i
